The record followed here is PubChem BioAssay (NCATS).

Test [1] in a line: qHTS of pediatric cancer cell lines to identify multiple opportunities for drug repurposing: Primary screen for NB-EBc1 cells (AID 1347095). Also: potency is read from the fitted curve at half-maximal effect. An outline of the steps: (§1)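 Primary screen of approved and investigational compounds on cells in growth media at 37 degrees C, 5% CO2. MIPE set at 11-point and NPC set at 8-point dilutions; viability scored by ATP-based luminescence at 48 hours.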

The nature of test [2]: qHTS of pediatric cancer cell lines to identify multiple opportunities for drug repurposing: Primary screen for U-2 OS cells (AID 1347096). Also: nearly all actives have a fitted effect of over 50% in size. An outline of the steps: (§2)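 Cells (500-1,000/well) in growth media were settled 5 h at 37 degrees C, then given compounds for 48 h. Viability was read as CellTiter-Glo luminescence. Primary runs used MIPE at 11 points (0.78 nM-46 µM) and NPC at 8 points (0.59 nM-46 µM); follow-ups used 11 points.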
A general note: qHTS replaces the single test concentration by a dilution series.

Test [3] can be described thus: qHTS of pediatric cancer cell lines to identify multiple opportunities for drug repurposing: Primary screen for NB1643 cells (AID 1347099). Also: nearly all actives have a fitted effect of over 50% in size. Also: potency is read from the fitted curve at half-maximal effect. An outline of the steps: as §1
Test [4] is described as follows: qHTS of pediatric cancer cell lines to identify multiple opportunities for drug repurposing: Primary screen for LAN-5 cells (AID 1347100). Also: potency is read from the fitted curve at half-maximal effect. An outline of the steps:
as §2

Test [5] is described as follows: qHTS of pediatric cancer cell lines to identify multiple opportunities for drug repurposing: Primary screen for RD cells (AID 1347104). Also: nearly all actives have a fitted effect of over 55% in size. Also: potency is read from the fitted curve at half-maximal effect. The method, boiled down:
as §1

Test [6] is described as follows: qHTS of pediatric cancer cell lines to identify multiple opportunities for drug repurposing: Primary screen for MG 63 (6-TG R) cells (AID 1347105). Also: nearly all actives have a fitted effect of over 50% in size. Also: potency is read from the fitted curve at half-maximal effect. The method, boiled down:
as §1

Test [7] can be described thus: qHTS of pediatric cancer cell lines to identify multiple opportunities for drug repurposing: Primary screen for control Hh wild type fibroblast cells (AID 1347106). Also: nearly all actives have a fitted effect of over 55% in size. Also: potency is read from the fitted curve at half-maximal effect. The method, boiled down:
as §2

Test [8] can be described thus: qHTS of pediatric cancer cell lines to identify multiple opportunities for drug repurposing: Primary screen for Rh30 cells (AID 1347107). Also: nearly all actives have a fitted effect of over 75% in size. Also: potency is read from the fitted curve at half-maximal effect. The method, boiled down: as §2
Test [9] is described as follows: qHTS of pediatric cancer cell lines to identify multiple opportunities for drug repurposing: Primary screen for Saos-2 cells (AID 1347097). Also: nearly all actives have a fitted effect of over 40% in size. Also: potency is read from the fitted curve at half-maximal effect. The method, boiled down: as §1
Test [10] can be described thus: qHTS of pediatric cancer cell lines to identify multiple opportunities for drug repurposing: Primary screen for Rh18 cells (AID 1347102). Also: nearly all actives have a fitted effect of over 65% in size. The method, boiled down: as §2
Test [11] is described as follows: qHTS of pediatric cancer cell lines to identify multiple opportunities for drug repurposing: Primary screen for OHS-50 cells (AID 1347103). Also: nearly all actives have a fitted effect of over 40% in size. Also: potency is read from the fitted curve at half-maximal effect. The method, boiled down:
(§3)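 Cells (500-1,000/well) rested 5 h, then received compounds for 48 h; metabolically active cells were measured by CellTiter-Glo luminescence. Final concentrations spanned up to 46 µM (MIPE, 11-point) or 0.59 nM-46 µM (NPC, 8-point) in primary screens, 11-point in follow-ups.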

Test [12] can be described thus: qHTS of pediatric cancer cell lines to identify multiple opportunities for drug repurposing: Primary screen for SK-N-SH cells (AID 1347098). Also: nearly all actives have a fitted effect of over 65% in size. Also: potency is read from the fitted curve at half-maximal effect. An outline of the steps:
as §3

Test [13] in a line: qHTS of pediatric cancer cell lines to identify multiple opportunities for drug repurposing: Primary screen for BT-12 cells (AID 1347101). Also: nearly all actives have a fitted effect of over 25% in size. Also: potency is read from the fitted curve at half-maximal effect. An outline of the steps: as §3
Test [14] can be described thus: qHTS of pediatric cancer cell lines to identify multiple opportunities for drug repurposing: Primary screen for Rh41 cells (AID 1347108). Also: nearly all actives have a fitted effect of over 70% in size. Also: potency is read from the fitted curve at half-maximal effect. The method, boiled down:
as §1

A short description of test [15]: qHTS of pediatric cancer cell lines to identify multiple opportunities for drug repurposing: Confirmatory screen for NB1643 cells (AID 1347109). Also: potency is read from the fitted curve at half-maximal effect; nearly all actives have a fitted effect of over 45% in size. An outline of the steps: as §2
Test [16] is described as follows: qHTS of pediatric cancer cell lines to identify multiple opportunities for drug repurposing: Confirmatory screen for LAN-5 cells (AID 1347113). Also: potency is read from the fitted curve at half-maximal effect; nearly all actives have a fitted effect of over 65% in size. An outline of the steps:
as §2

Test [17] can be described thus: qHTS of pediatric cancer cell lines to identify multiple opportunities for drug repurposing: Confirmatory screen for A673 cells (AID 1347110).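 Also: cells exposed to compound for 48 h before the viability read; nearly all actives have a fitted effect of over 65% in size.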 An outline of the steps:
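Forty-eight-hour viability assay. Follow-up compounds ran at 11-point dilutions; positive control bortezomib at 2.3 uM final, neutral control DMSO.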

Test [18] is described as follows: qHTS of pediatric cancer cell lines to identify multiple opportunities for drug repurposing: Confirmatory screen for SK-N-MC cells (AID 1347111).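 Also: potency is read from the fitted curve at half-maximal effect; cells exposed to compound for 48 h before the readout; nearly all actives have a fitted effect of over 70% in size.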 The method, boiled down:
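Metabolically active cells were quantified by ATP-dependent luminescence (CellTiter-Glo, 15 min at room temperature) following 48 h treatment. Cells had been plated at 500-1,000 per well and settled for 5 h beforehand.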

Inconclusive results are not listed. Calls of active or inactive are those of the source. Calls follow the shape of the dose curve; as a rule, active = well fitted curve in the direction sought with a large enough effect; inconclusive = small, poorly fitted or top-dose-only effect, or another doubt; inactive = no such curve, though single readings can be large; an effect the other way counts as inactive or inconclusive.

With `Clc1ccc(Cn2c(CN3CCCC3)nc3ccccc32)cc1`, the Potency entry in [1], in test [2], in test [3], in test [4], in [5] and in [6] was “inactive” in each case. In addition, the Potency result in test [7] and in test [8] was “inactive” each time.

For `Cc1ccc([C@@H]2O[C@H](CO)[C@@H](O)[C@H](O)[C@@H]2O)cc1Cc1ccc(-c2ccc(F)cc2)s1`, the Potency entry in test [1], in test [4], in test [10], in test [6] and in test [7] was “inactive” throughout. The Potency in test [9] is 14.8 µM (active); in [11], 34.3 µM (active).

In the case of `COc1cc(NC(=O)c2ccc(-c3ccc(Cl)cc3)o2)cc(OC)c1`, the Potency entry in test [1], in [9], in test [13], in [10] and in test [11] was “inactive” in each case. The Potency was 1.52 µM (active) in [12]; 6.62 µM (active) in test [3]; 7.43 µM (active) in test [6]; 10.5 µM (active) in test [7]; 7.43 µM (active) in [8]; 7.43 µM (active) in test [14].

For the compound `Cc1ccn(-c2ccc(-c3ncco3)cc2)c(=O)c1-c1ccc2nc(N)ncc2c1`, the Potency result in [1], in test [2], in test [3], in [4], in test [7] and in test [8] was “inactive” each time. Also, in [14], the Potency entry was “inactive”. The Potency in test [11] was 2.73 µM (active).

With `Cc1c(NC(=O)c2ccc(C(C)(C)C)cc2)cccc1-c1cn(C)c(=O)c(Nc2ccc(C(=O)N3CCOCC3)cc2)n1`, the results for the Potency in [1], in test [9] and in test [11] were 18.7 µM (active), 18.7 µM (active) and 24.3 µM (active), respectively. In addition, the Potency result in test [7] is “inactive”.

Turning to `Nc1ncnc2c1nc(Cl)n2[C@@H]1O[C@H](CO)[C@@H](O)[C@@H]1O`, the Potency entry in test [1], in test [9] and in test [13] was “inactive” throughout. In addition, the Potency in [3] was 16.6 µM (active); in test [11] it was 15.3 µM (active); in test [5], 29.6 µM (active); in [6], 29.6 µM (active); in [7], 23.5 µM (active).

For the compound `CC1(C)CCC2=C(O1)c1ccccc1C(=O)C2=O`, the Potency in test [1] was 18.7 µM (active); in [9], 18.7 µM (active); in test [13], 30.6 µM (active); in test [5] it was 33.2 µM (active); in [8] it was 23.5 µM (active); in test [14], 18.7 µM (active). Moreover, the results for the Potency in test [15] and in test [16] were 23.3 µM (active) and 9.27 µM (active), respectively. Also, the Potency result in test [2] and in test [7] was “inactive” each time.

For `Cc1ccc(/C=N/NC(=O)c2ccccc2Oc2ccccc2)o1`, the Potency in [1] was 23.5 µM (active); in test [3], 18.7 µM (active); in test [11], 21.7 µM (active). Further, the Potency result in test [2], in test [10], in test [6] and in test [7] was “inactive” throughout.

As for `NC(=O)c1cccc2[nH]c(-c3ccc([C@H]4CCCN4)cc3F)nc12`, the Potency in test [1] is 18.7 µM (active). In addition, the Potency entry in test [2], in [9], in test [13], in [10], in test [5] and in test [7] was “inactive” in each case. Also, the Potency result in test [8] was “inactive”.

For `CO[C@H]1C[C@@H]2CC[C@@H](C)[C@@](O)(O2)C(=O)C(=O)N2CCCC[C@@H]2C(=O)O[C@H]([C@@H](C)C[C@@H]2CC[C@H](O)[C@H](OC)C2)CC(=O)[C@H](C)C=C(C)[C@@H](O)[C@@H](OC)C(=O)[C@H](C)C[C@H](C)C=CC=CC=C1C`, the Potency result in test [2], in [9], in test [12], in test [5], in test [6] and in [7] was “inactive” each time. In addition, the Potency entry in test [8] was “inactive”. For the same compound, in [13], the Potency was 9.68 µM (active).

In the case of `COc1ccc(-c2oc3c(CC=C(C)C)c(OC4O[C@H](CO)[C@@H](O)[C@H](O)[C@@H]4O)cc(O)c3c(=O)c2OC2O[C@@H](C)[C@H](O)[C@@H](O)[C@@H]2O)cc1` (some centres not stated), the Potency in test [1] was 23.5 µM (active); in test [9], 26.4 µM (active); in [3], 20.9 µM (active); in test [4] it was 23.5 µM (active); in test [11] it was 21.7 µM (active). Moreover, the Potency result in [7] was “inactive”.

With `N[C@H](CSC(c1ccccc1)(c1ccccc1)c1ccccc1)C(=O)O`, the Potency in test [1] is 11.8 µM (active); in test [9] it was 9.35 µM (active); in test [13] it was 27.3 µM (active); in [11], 6.11 µM (active). Also, the Potency result in test [3], in [10], in test [6], in [7] and in [8] was “inactive” each time.

In the case of `COc1cc2c(cc1OC)CN(CCc1ccc(NC(=O)c3cc(OC)c(OC)cc3NC(=O)c3cnc4ccccc4c3)cc1)CC2`, the Potency entry in test [1], in test [2], in test [13], in test [10], in test [6] and in [7] was “inactive” each time. Besides, in test [8], the Potency entry is “inactive”. Also, the Potency in test [3] was 14.8 µM (active).

Take `CC(C)C(=O)Nc1ncc(-c2cc(C(F)F)nn2-c2c(Cl)cccc2Cl)s1`: the Potency in test [1] was 16.6 µM (active); in [9] it was 18.7 µM (active); in test [4], 23.5 µM (active); in test [11] it was 27.3 µM (active). Besides, the Potency entry in test [8] was “inactive”.

For `COCCOc1nc(-c2ccc(Cl)c(Cl)c2)n(-c2ccc(NC(=O)CCl)cc2)n1`, the Potency in [1] is 16.6 µM (active); in test [3] it was 16.6 µM (active); in test [4] it was 18.7 µM (active); in [13], 5.44 µM (active); in test [11] it was 6.11 µM (active). Further, the Potency entry in [2] and in [7] was “inactive” throughout.

Take `CCOC1OC(=O)C[C@H]1NC(=O)[C@@H]1CCCN1C(=O)[C@@H](NC(=O)c1ccc(N)c(Cl)c1)C(C)(C)C` (some centres not stated): the Potency is 8.33 µM (active) in test [1]; 1.18 µM (active) in [9]; 0.833 µM (active) in test [4]; 1.37 µM (active) in test [13]; 1.22 µM (active) in test [11]. In addition, the Potency result in test [2], in test [10], in test [6], in test [7] and in [8] was “inactive” throughout.

Regarding `CC[C@H]1OC(=O)[C@H](C)C(=O)[C@H](C)[C@@H](O[C@H]2O[C@H](C)C[C@H](N(C)C)[C@@H]2O)[C@](C)(OC)C[C@@H](C)C(=O)[C@H](C)[C@H]2N(CCCCn3cnc(-c4cccnc4)c3)C(=O)O[C@]12C`, the Potency entry in test [1], in [2], in test [9] and in [11] was “inactive” each time.

As to `N[C@@]1(C(=O)O)CS(=O)(=O)[C@H]2[C@H](C(=O)O)[C@H]21`, the Potency result in test [1], in [9], in test [12], in test [10], in test [7] and in test [8] was “inactive” in each case. The Potency entry in [14] and in test [17] was “inactive” throughout. In addition, the Potency in [18] is 0.0465 µM (active).
